# Out of some 4,500 compounds screened, about 200 (4.4%) were called active. This excerpt belongs to a sample that is enriched for actives. Values without a mark were called inactive.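 Rule for the calls: active = cell survival measured by absorbance rises more than 2.5-fold over infected cells without compound; inactive = the rest.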
# Experiment: survival after telomere uncapping, modulators, primary screen, cell-based (AID 1259312);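 note: virus expresses mutant telomerase RNA that uncaps telomeres and kills cells; compound added 2 days after infection so exposure lasts 3 days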
# Conditions: HCT116 + Ad-hTR-mut, MTT, 5 d; at 10 µM, stronger effect = higher value
row,SMILES,fold change
1,CC(=O)OC1CCC2(C)C(=CCC3C2CC[C@]2(C)C(C(C)=O)CCC32)C1 (some centres undefined),1.32
2,CN1CCN(Cc2cc(Cl)c3cccnc3c2O)CC1,3.37 (active)
3,N#CC1=C(N)C(C#N)=c2s/c(=C/c3ccc(Cl)cc3Cl)c(=O)n2C1c1ccc(Cl)cc1Cl (centres undefined),-1.24
4,COC(=O)/C(C#N)=C/c1cc(C)sc1C,1.01
5,CC(=O)Nc1sc2c(c1C#N)CCCC2,1.19
6,N#Cc1c(N)nc2c(c1-c1cccnc1)CCCCC2,-6.99
7,Cn1c(=O)oc2ccc(S(=O)(=O)Nc3ccc4c(c3)n(C)c(=O)n4C)cc21,-1.89
8,CN(CCCN1c2ccccc2CCc2ccccc21)c1nc(-c2ccc(F)cc2)cs1,-1.32
9,O=C1NC(=O)/C(=C/c2cc(Br)ccc2OCc2ccc(F)cc2)N1,-1.15
10,CC1=C(C(=O)OCC2CCCO2)C(c2ccc(C)o2)C2=C(CCCC2=O)N1 (centres undefined),1.18
11,O=C(NC1CCCC1)c1ccc(COc2cc(Cl)ccc2Cl)o1,-1.53
12,O=C(O)c1cc2cc3c4c(c2oc1=O)CCCN4CCC3,1.07
13,COc1ccc(-c2nc3sc(-c4ccc(OC)c(OC)c4)nc3s2)cc1OC,-4.78
14,NC(=O)c1cc2ccccc2o1,2.76 (active)
15,CC(=O)Nc1sc2c(c1C(N)=O)CCCCC2,1.05
16,COc1ccc(NC(=O)Nc2cccc(Cl)c2)cc1,1.1
17,Oc1ccc2ccccc2c1CNCCNCc1c(O)ccc2ccccc12,3.72 (active)
18,CC(=O)[C@H]1CC[C@H]2[C@@H]3CCC4=CC(=O)CC[C@]4(C)[C@H]3CC[C@]12C,1.4
19,NC(=O)c1c(NC(=O)CN2CCOCC2)sc2c1CCCC2,-1.32
20,N#CC1=C(N)n2c(s/c(=C\c3ccc(Cl)cc3)c2=O)=C(C#N)C1c1ccc(Cl)cc1 (centres undefined),-1.6
21,O=C1CCC(=O)N1CCCCCCN1C(=O)CCC1=O,-1.37
22,O=c1[nH]c(=O)n([C@@H]2O[C@H](CO)[C@@H](O)[C@H]2O)cc1Br,-3.23
23,Cc1sc2ccccc2[n+]1CCCS(=O)(=O)[O-],2.97 (active)
24,CN(C)C(=O)CSc1nnc(N)s1,3.85 (active)

# From PubChem BioAssay AID1259312 (Keith Lab, Institute of Cancer Science, University of …, 2017)
